PubChem BioAssay
Active and inactive are the calls of the source. Unless noted, the rule behind the calls is not given here.

Tests used:
[1] = resazurin metabolic signal in HepG2 cells – cell-based, resazurin fluorescence, 24 h, PK04 Diversity Set, profiling panel (AID 1172); conditions: HepG2 viability, higher = more signal; note: test concentration not given here
[2] = budding yeast growth changes without added modifier – OD600, strain BY4716, 24 h, basal condition, primary screen (AID 1173); conditions: S. cerevisiae BY4716 growth, OD600, 24 h; higher = more signal, called active from +8 up or from −8 down
[3] = viability profiling in MM1S myeloma cells – cell-based, resazurin fluorescence, basal, 24 h, PK04 Diversity Set, profiling panel (AID 1174); conditions: higher = more signal, called active from +8 up or from −8 down;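 note: MM1S multiple myeloma cell line; test concentration not given here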
[4] = target: Dihydroorotate dehydrogenase (quinone), mitochondrial (Plasmodium falciparum (isolate 3D7)) (UniProt Q08210); experiment: inhibition of P. falciparum DHODH – biochemical, C-terminal His tag, absorbance 600 nm, primary screen (AID 1175); conditions: PfDHODH enzyme, DCIP absorbance 600 nm; higher = more signal, called active from +8 up or from −8 down;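 note: recombinant parasite enzyme with a five histidine tag at its C terminus; test concentration not given here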
[5] = inhibition of PAO1 biofilm formation – strain PAO1, LB-PBS medium, absorbance 600 nm, primary screen (AID 1176); note: test concentration not given here; conditions: P. aeruginosa PAO1 growth/biofilm, A600, 12 h; higher = more signal
[6] = growth modulation of vineyard yeast isolate – strain RM11-1a, OD600, basal, 24 h, primary screen (AID 1177);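 note: cultures grown under basal conditions with no added stressor; test concentration not given here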; conditions: S. cerevisiae RM11-1a growth, OD600, 24 h; higher = more signal, called active from +8 up or from −8 down
[7] = growth of efflux-deficient E. coli DRC39 – strain DRC39, OD650, 24 h, E. coli filamentation inducers, primary screen (AID 1178);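 note: growth measured as culture turbidity by optical density at 650 nm; test concentration not given here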; conditions: E. coli DRC39 acrAB, higher = more signal, called active from +8 up or from −8 down
[8] = growth of efflux-deficient E. coli DRC39 – strain DRC39, OD650, 48 h, E. coli filamentation inducers, primary screen (AID 1179);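 note: screen aims at cell division blockers that make cells filament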; conditions: E. coli DRC39 delta-acrAB growth, higher = more signal, called active from +8 up or from −8 down
[9] = viability profiling in RPMI8226 myeloma cells – cell-based, resazurin fluorescence, basal, 24 h, PK04 Diversity Set, profiling panel (AID 1180); conditions: higher = more signal;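 note: RPMI8826 multiple myeloma cell line at 5000 cells per well; test concentration not given here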
[10] = target: E3 ubiquitin-protein ligase XIAP (Homo sapiens) (UniProt P98170); experiment: small molecules binding XIAP protein – biophysical, small-molecule microarray, fluorescence 635 nm, primary screen (AID 1181); conditions: higher = more signal;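 note: score merges 667 nm emission and signal to noise over triplicate slides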
E3 ubiquitin-protein ligase XIAP (Homo sapiens), sequence (P98170 whole entry, looked up): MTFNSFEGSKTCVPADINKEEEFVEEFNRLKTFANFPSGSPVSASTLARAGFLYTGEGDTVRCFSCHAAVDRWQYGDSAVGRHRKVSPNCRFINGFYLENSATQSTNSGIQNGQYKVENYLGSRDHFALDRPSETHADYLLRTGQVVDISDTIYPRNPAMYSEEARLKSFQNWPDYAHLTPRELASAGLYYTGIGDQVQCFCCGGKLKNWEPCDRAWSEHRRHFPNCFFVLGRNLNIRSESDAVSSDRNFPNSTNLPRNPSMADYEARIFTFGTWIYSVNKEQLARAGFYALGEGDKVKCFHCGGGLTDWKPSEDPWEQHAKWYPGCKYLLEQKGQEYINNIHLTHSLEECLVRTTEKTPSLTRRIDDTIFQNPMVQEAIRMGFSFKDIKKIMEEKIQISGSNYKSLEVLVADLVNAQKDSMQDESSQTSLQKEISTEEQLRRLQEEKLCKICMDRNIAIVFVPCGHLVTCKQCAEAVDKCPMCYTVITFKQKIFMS

Dihydroorotate dehydrogenase (quinone), mitochondrial (Plasmodium falciparum (isolate 3D7)), sequence (Q08210 whole entry, looked up): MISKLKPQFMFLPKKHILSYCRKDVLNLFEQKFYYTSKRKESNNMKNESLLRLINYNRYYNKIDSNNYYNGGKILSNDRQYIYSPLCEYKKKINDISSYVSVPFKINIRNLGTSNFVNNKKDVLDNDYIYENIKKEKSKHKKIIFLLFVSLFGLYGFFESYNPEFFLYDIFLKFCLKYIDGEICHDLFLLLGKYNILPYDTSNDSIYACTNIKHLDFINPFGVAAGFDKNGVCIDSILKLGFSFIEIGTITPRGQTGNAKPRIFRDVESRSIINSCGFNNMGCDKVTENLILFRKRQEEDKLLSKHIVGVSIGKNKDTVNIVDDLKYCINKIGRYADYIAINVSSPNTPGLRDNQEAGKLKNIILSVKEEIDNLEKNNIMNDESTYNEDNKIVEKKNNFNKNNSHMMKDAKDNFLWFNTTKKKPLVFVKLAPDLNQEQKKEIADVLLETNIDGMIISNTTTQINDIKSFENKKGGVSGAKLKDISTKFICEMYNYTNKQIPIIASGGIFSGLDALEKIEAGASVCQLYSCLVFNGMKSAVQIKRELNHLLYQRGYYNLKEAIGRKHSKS

Compound	z-score [1]	z-score [2]	z-score [3]	composite z-score [4]	z-score [5]	z-score [6]	z-score [7]	z-score [8]	z-score [9]	composite z-score [10]
O=C1O[C@@H](c2ccccc2)[C@@H](c2ccccc2)N2[C@@H](c3ccc(OCCO)cc3)[C@]3(C(=O)Nc4ccc(C#CCCO)cc43)[C@@H](C(=O)O)[C@H]12	-0.0464	-0.718 (inactive)	0.314 (inactive)	-1.25 (inactive)	0.185 (inactive)	0.575 (inactive)	0.932 (inactive)	0.91 (inactive)	0.104	0.104
C=CCN1C(=O)[C@@]2(O[C@@H](CCn3cc([C@H](O)c4ccccc4)nn3)[C@H]([Si](C)(C)c3ccc(OC)cc3)[C@H]2C)c2cc(N3C(=O)c4cccc5cccc3c45)ccc21	-1.36	0.318 (inactive)	-2.17 (inactive)	-0.0217 (inactive)	0.72 (inactive)	1.72 (inactive)	0.0833 (inactive)	-0.0869 (inactive)	-2.42	0.212
CCCC#C[Si](O[C@H](CC)c1cn(Cc2ccccc2)nn1)(C(C)C)C(C)C	-0.394	-14.2 (active)	-1.05 (inactive)	-0.205 (inactive)	0.0763 (inactive)	-0.0787 (inactive)	-0.393 (inactive)	-0.195 (inactive)	-0.754	-0.173
O=C(NCC(O)CO)[C@@]1(CCS(=O)(=O)c2ccccc2)N=C(c2ccc(OCCCO)cc2)O[C@H]1c1ccccc1 (stereo not given in full)	-0.748	-0.386 (inactive)	-0.133 (inactive)	-0.637 (inactive)	0.618 (inactive)	-0.707 (inactive)	0.107 (inactive)	-0.618 (inactive)	-0.195	0.0341
CN1C(=O)C2C(C1=O)C1C=C(c3ccc(CO)cc3)C2C(C2CC2)N1C (stereo not given)	-0.849	0.385 (inactive)	-0.485 (inactive)	0.918 (inactive)	-0.305 (inactive)	0.358 (inactive)	-0.453 (inactive)	-0.335 (inactive)	-0.772	-0.0611
COc1cc(C(O)C2C=CC3C(=O)N(c4ccccc4)C(=O)C3N2Nc2ccccc2)cc(OC)c1OC (stereo not given)	-0.945	-7.58 (inactive)	-0.191 (inactive)	0.484 (inactive)	1.11 (inactive)	0.499 (inactive)	-0.393 (inactive)	-0.433 (inactive)	-0.977	0.0845
O=C1C2C=CC(C(O)c3c(F)cccc3Cl)N(Nc3ccc([N+](=O)[O-])cc3)C2C(=O)N1c1ccccc1 (stereo not given)	-0.0492	0.615 (inactive)	-0.396 (inactive)	0.406 (inactive)	0.685 (inactive)	0.378 (inactive)	-0.333 (inactive)	-0.194 (inactive)	0.278	-0.357
COCCCN1C(=O)[C@@]2(c3ccc([N+](=O)[O-])cc3)CC(=O)N(CC34CC5CC(CC(C5)C3)C4)[C@@H]2c2ccc(CO)cc21	-0.35	1.09 (inactive)	-0.566 (inactive)	-6.02 (inactive)	0.792 (inactive)	0.0202 (inactive)	0.2 (inactive)	0.334 (inactive)	-0.79	0.113
COCCCNC(=O)[C@@H]1c2ccccc2C(=O)N(Cc2ccc(OC(F)(F)F)cc2)[C@H]1c1ccc(CO)cc1	0.201	0 (inactive)	-0.148 (inactive)	0.228 (inactive)	0.801 (inactive)	-1.06 (inactive)	0.454 (inactive)	-0.34 (inactive)	0.116	-0.219
COC(=O)[C@@]1(Cc2ccc(OC)cc2)[C@H]2c3cc(C(=O)N4CCCC4)n(Cc4c(CO)[nH]cc(C)c4=O)c3C[C@H]2CN1C(=O)c1ccccc1	0.229	0.684 (inactive)	0.421 (inactive)	-1.21 (inactive)	0.548 (inactive)	0.124 (inactive)	0.153 (inactive)	1.17 (inactive)	0.572	0.477
O=C1C2C=CC(C(O)c3ccc([N+](=O)[O-])cc3)N(Nc3ccccc3F)C2C(=O)N1c1ccccc1 (stereo not given)	-0.54	-1.45 (inactive)	-0.348 (inactive)	0.15 (inactive)	1.19 (inactive)	0.646 (inactive)	-0.892 (inactive)	-0.591 (inactive)	-0.608	0.0049
CC(C)=CCCC(C)=CC(O)C1C=CC2C(=O)NC(=O)C2N1Nc1ccccn1 (stereo not given)	-1.33	0.386 (inactive)	-0.58 (inactive)	0.242 (inactive)	1.55 (inactive)	-0.881 (inactive)	-0.222 (inactive)	0.528 (inactive)	-0.754	0.0602
